SMILES strings stand for the structures. Results filed as inconclusive are left out. Where a call stands in place of a potency, no number is given. Activity calls are given as the source filed them. Calls follow the shape of the dose curve; as a rule, active = well fitted cell-killing curve with a large enough effect in the repeat runs; inconclusive = weak or mixed curves, or effect the other way; inactive = flat fitted curve, though single readings scatter.
Potency is read from the fitted curve at half-maximal effect.

The nature of the experiment: cAMP Responsive Elements (CRE) small molecule antagonists, cell-based qHTS assay: qHTS cell viability counter screen (AID 2060913). Also: nearly all actives have a fitted effect of over 40% in size. To be noted: CRE-bla HEK293T viability, CellTiter-Glo luminescence, 5 h; series mostly up to 92.4 µM. The essentials:
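Cytotoxicity counter screen multiplexed with the CRE-bla antagonist read: HEK293T cells in DMEM with dialyzed FBS and 25 mM HEPES were treated 3 hrs under 0.25 uM final NKH477, then viability measured by CellTiter-Glo luminescence.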
Take `CCOP(=S)(Oc1cnc(C(C)(C)C)nc1)OC(C)C` (stereo not given): the Potency result is “inactive”.

On to `COC(=O)C(C)N(C(=O)Cc1ccccc1)c1c(C)cccc1C` (stereo not given), for which the Potency entry was “inactive”.

In the case of `O=[N+]([O-])c1cc([N+](=O)[O-])c2ccccc2c1`, the Potency result was “inactive”.

For the compound `O=[N+]([O-])c1c2ccccc2cc2ccccc12`, the Potency entry is “inactive”.

Consider `Clc1ccc(C(OCCN2CCCCC2)c2ccccc2)cc1` (stereo not given), for which the Potency entry was “inactive”.

For the compound `c1ccc(OP(Oc2ccccc2)Oc2ccccc2)cc1`, the Potency result was “inactive”.

As to `COc1ccc(OC)c(C=O)c1`, the Potency result was “inactive”.

Take `CC(=O)C(Cl)(Cl)Cl`: the Potency was 26.4 µM (active).

With `CCN(C(C)=O)c1cccc(-c2ccnc3c(C#N)cnn23)c1`, the Potency result was “inactive”.

Regarding `CCOC(=O)/C=C(C)/C=C/C[C@@H](C)CCCC(C)C`, the Potency entry was “inactive”.

With `Nc1ccc(Sc2ccc(N)cc2)cc1`, the Potency result is “inactive”.

Consider `Oc1ccc(C2(c3ccc(O)cc3)CCCCC2)cc1`, for which the Potency entry was “inactive”.

`CN(C)c1ccc(N(C)C)cc1`: the Potency result was “inactive”.

As for `C[C@]12CC[C@@H]3c4ccc(OC(=O)N(CCCl)CCCl)cc4CC[C@H]3[C@@H]1CC[C@@H]2O`, the Potency entry is “inactive”.

Turning to `CN1CC[C@]23c4c5ccc(O)c4O[C@H]2[C@@H](O)CC[C@H]3[C@H]1C5`, the Potency result is “inactive”.

With `CC(Cl)C(C)Cl` (stereo not given), the Potency result is “inactive”.

In the case of `CCCCCCCc1ccc(O)cc1`, the Potency result is “inactive”.

In the case of `CCN(CC)c1c([N+](=O)[O-])cc(C(F)(F)F)c(N)c1[N+](=O)[O-]`, the Potency is 54.5 µM (active).

In the case of `CS(=O)(=O)c1ccc(C(=O)C2C(=O)CCCC2=O)c([N+](=O)[O-])c1`, the Potency entry was “inactive”.

In the case of `NS(=O)(=O)C(F)(F)C(F)(F)C(F)(F)C(F)(F)C(F)(F)C(F)(F)C(F)(F)C(F)(F)F`, the Potency entry is “inactive”.

Take `CC(=O)Nc1cc([As](=O)(O)O)ccc1O`: the Potency entry is “inactive”.

With `Nc1cc(Cl)ccc1O`, the Potency entry was “inactive”.

For the compound `OC(Cn1cncn1)(c1ccc(F)cc1)c1ccccc1F` (stereo not given), the Potency result was “inactive”.

Consider `CNC(=O)Oc1cc(C)c(N(C)C)c(C)c1`, for which the Potency result was “inactive”.

For the compound `C[C@H](CN1CCOCC1)C(C(=O)N1CCCC1)(c1ccccc1)c1ccccc1`, the Potency entry is “inactive”.

In the case of `CCCC[P+](CC)(CCCC)CCCC` (tested in a mixture with another compound), the Potency entry was “inactive”.

For `OC(c1ccc(F)cc1)(c1cncnc1)c1ccccc1Cl` (stereo not given), the Potency entry was “inactive”.

As for `CON(C)C(=O)Nc1ccc(Cl)c(Cl)c1`, the Potency entry is “inactive”.

Consider `NC(=O)C(Cl)Cl`, for which the Potency result was “inactive”.

For `CCN(CC)CCOC(=O)C(O)(c1ccccc1)c1ccccc1`, the Potency entry was “inactive”.

`CC1OC(C)OC(C)O1` (stereo not given): the Potency entry is “inactive”.

Turning to `COC(=O)Cc1ccccc1`, the Potency entry is “inactive”.

In the case of `CC(=O)C1CCOC1=O` (stereo not given), the Potency result is “inactive”.

As for `Oc1cc(Cl)ccc1Oc1ccc(Cl)cc1Cl`, the Potency is 44.3 µM (active).

For the compound `N#CC(Cl)(Cl)Cl`, the Potency result was “inactive”.

For `COc1cc(CC#N)cc(OC)c1OC`, the Potency entry was “inactive”.

With `Cc1cc(Cl)ccc1O`, the Potency result is “inactive”.

For the compound `CCOC(C(=O)OCCN(C)C)(c1ccccc1)c1ccccc1`, the Potency entry is “inactive”.

With `CC(C)(C)OOC(C)(C)CCC(C)(C)OOC(C)(C)C`, the Potency result is “inactive”.

Regarding `BrCBr`, the Potency result is “inactive”.

These data come from PubChem BioAssay (Tox21).
